# Data: PubChem BioAssay AID590 (National Center for Advancing Translational Sciences (NCATS), 2007)
# The campaign covered roughly 59,000 compounds. About 6,500 (11%) were called active. About 15% were inconclusive and are not listed. Cut-off read from the data, not from the text of the source: active = max dye-equivalent concentration above about 10 nM; inconclusive = mostly about 1.1 nM to 9.6 nM; inactive = weaker than that. The list comes from a sample in which actives are over-represented; it also holds similar structures and randomly drawn compounds.
# Test: qHTS Assay for Spectroscopic Profiling in A350 Spectral Region
# Conditions: Compound autofluorescence, 340/450 nm, Alexa 350 dye-equivalents; hits give high values
row,Structure (SMILES),max dye-equivalent concentration
1,Cc1cc(OCC(=O)O)c(Cl)cc1Cl,inactive
2,O=C(COc1ccc2c3c(c(=O)oc2c1)CCC3)NC1CCCCC1,82 nM (active)
3,O=C(Nc1cccc(-c2nnc(-c3ccccc3)o2)c1)C1CCCO1 (configuration not stated),inactive
4,COc1cccc(-c2cc(NCCc3c[nH]c4ccc(OC)cc34)ncn2)c1,inactive
5,O=S(=O)(NCc1ccc2c(c1)OCO2)c1cccc2nsnc12,inactive
6,COC(=O)COc1ccc2oc(=O)cc(C)c2c1,28 nM (active)
7,COCCn1c(=O)[nH]c2cc(C(=O)NCc3cccnc3)ccc2c1=O,38 nM (active)
8,Cc1nc(NCCN)c(C#N)c2c1COC(C)(C)C2,16 nM (active)
9,Cc1ccc(-c2noc(CSc3nnc(-c4ccccc4)n3C)n2)cc1,inactive
10,c1ccc(-n2nnnc2N2CCOCC2)cc1,inactive
11,O=C(CCCCn1c(=O)[nH]c2ccccc2c1=O)NCc1ccc2c(c1)OCO2,inactive
12,CC(Cc1cccs1)NC(=O)NC1CCCCC1 (configuration not stated),inactive
13,CCOc1ccc2[nH]c(=O)c(CN(Cc3nnnn3Cc3ccccc3)CC3CCCO3)cc2c1 (configuration not stated),150 nM (active)
14,Cc1ccc(OCC(=O)Nc2ccc(-c3nnc(-c4ccco4)o3)cc2)cc1,inactive
15,Oc1ccccc1CNCc1ccccc1O,inactive
16,COc1ccc(N2C(=O)CCC(C(=O)N(C)C3CCCCC3)C2c2ccc(OC)c(OC)c2)cc1 (configuration not stated),inactive
17,CCOC(=O)c1[nH]cnc1C(=O)NC1CCCCC1,inactive
18,Cc1ccc(C(=O)N2CCCCCC2)cc1Br,inactive
19,CCn1cc(C(=O)NCc2ccc(OC)cc2OC)c(=O)c2ccc(C)nc21,inactive
20,COC(=O)c1ccc(C2CC(=O)Nc3cc(OC)c(OC)cc32)cc1 (configuration not stated),inactive
21,CN(Cc1ccccc1)c1nc2c(c(=O)[nH]c(=O)n2C)n1CCSc1nc2ccccc2[nH]1,inactive
22,COc1ccc(C(=O)N2CCC[C@@]3(CCN(C(=O)NC(C)C)C3)C2)cc1,inactive
23,CCOC(=O)c1[nH]c2ccc(OC)cc2c1NC(=O)CCN1CCN(Cc2ccccc2)CC1,64 nM (active)
24,COc1ccc(N(C(=O)c2cccnc2)S(=O)(=O)c2ccc3c(c2)n(C)c(=O)n3C)cc1,inactive
25,O=C1[C@@H]2C(Cc3ccc(O)cc3)NC3(C(=O)Nc4ccc(F)cc43)[C@@H]2C(=O)N1c1ccc(F)cc1 (some centres not stated),inactive
26,CN(C)/C=C/c1c(C#N)c(=O)ncn1Cc1ccccc1,inactive

row,Structure (SMILES),max dye-equivalent concentration
1,Cc1ccsc1CNn1cnnc1SCc1ccccc1F,inactive
2,CC(=O)Nc1cccc2c1[n+]([O-])c(C)c(C)[n+]2[O-],inactive
3,Cc1ccc(NC(=O)c2nc[nH]c2C(=O)N2CCCCC2)c(C(=O)c2ccccc2)c1,inactive
4,COc1cc(OC)cc(C(=O)Nc2ccc(-c3nc4ccccc4o3)c(O)c2)c1,310 nM (active)
5,COc1ccc(C(=O)Cn2nnc(-c3ccc(N4CCOCC4)cc3)n2)cc1OC,inactive
6,COCCn1c(=O)c(-c2cc(F)cc(F)c2)nc2cnc(N3CCNCC3)nc21,390 nM (active)
7,CC(C)NS(=O)(=O)c1ccc(OCC(=O)Nc2ccc3c(c2)OCCO3)cc1,inactive
8,CCCn1c(O)c(CN2CCCC(C)C2)c(C)c(C#N)c1=O (configuration not stated),19 nM (active)
9,CC1=C(C(=O)Nc2ccccc2)C(c2cccs2)C(C#N)=C(SCC#N)N1 (configuration not stated),inactive
10,CC(=O)N1CCC2(CCCN(Cc3ccc(C#N)cc3)C2)CC1,inactive
11,O=c1oc2cc(O)ccc2cc1-c1ccc(F)cc1,100 nM (active)
12,Nc1nnnn1/N=C/c1cccs1,inactive
13,O=C(c1csnn1)N1CCC2(CC1)CN(c1ncccn1)C2,inactive
14,O/N=C(\c1ccc2c(c1)OCCO2)C1CCCCC1,inactive
15,COc1ccccc1CNc1ncnc2ccc(-c3c(C)noc3C)cc12,inactive
16,Cc1ccc(C(=O)NC2CC(C)(C)NC(C)(C)C2)c(C)c1,inactive
17,CCC(=O)NC(=Nc1nc2ccccc2s1)NC(=O)CC,190 nM (active)
18,C=CCn1c2ccccc2c2nnc(SC(CC)C(=O)Nc3nc(C)c(C(=O)OCC)s3)nc21 (configuration not stated),56 nM (active)
19,Cc1cccc(-c2noc(-c3ccc(F)cc3)n2)c1,inactive
20,COc1ccccc1OCCC(=O)OCC(=O)NC(=O)NC(C)(C)C,inactive
21,COc1cc(NC(=O)N2CCOCC2)cc(OC)c1,inactive
22,Oc1c(Br)cc(CN(Cc2cc(Br)c(O)c(Br)c2)C2CCCCC2)cc1Br,inactive
23,N=c1c2c3c(sc2ncn1CCCN1CCOCC1)CCCCC3,inactive
24,COc1ccccc1-c1nnc(SCC(=O)Nc2ccccc2)o1,inactive
25,O=C(c1cccs1)N1CCCC(c2nc(-c3ccc(F)cc3)no2)C1 (configuration not stated),inactive
26,CCOC(=O)N1CCN(CC(=O)Nc2cc(C)nn2-c2nc3ccccc3s2)CC1,inactive
